Screening data: PubChem BioAssay, Sanford-Burnham Center for Chemical Genomics
An excerpt weighted towards active compounds, which were near 3.2% of everything screened.
CRFBP-R2 agonist – CRF-BP/CRF-R2 complex agonism | AID 588473 | activation, % at 13.2 µM | HEK293 CRF-R2/CRF-BP, calcium dye fluorescence (FLIPR); percent of saturating CRF peptide response | 0.46% of 350,000 active;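 active = activation of at least 50%, plus an integration ratio under a set limit after plate pattern correction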
aDG glyco up – increases alpha dystroglycan glycosylation; activation, % at 10 µM; 0.22% of 360,000 active; AID 624168; Pro5-aDG cells, alpha-DG glycosylation AlphaScreen (IIH6); 0% Pro5, 100% B10-LARGE cell signal;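 active = activation of at least 8% versus controls, or a plate z-score of at least 8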;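 note: Pro5 are CHO cells carrying HIG-tagged alpha-DG that lacks glycosylation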
PfG6PD inh – PfG6PD (Plasmodium falciparum) enzyme inhibition. 0.78% of 350,000 active. PfGluPho enzyme, NADPH resazurin-diaphorase fluorescence. inhibition, % at 20 µM. AID 504690;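 active = inhibition reaching at least a set limit at 20 µM in the primary screen, cut at about 59% in these data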
CRFR2-BP antag – antagonists of CRF-binding protein/CRF-R2 receptor complex | 0.59% of 350,000 active | HEK293 CRF-R2/CRF-BP, CRF-induced calcium fluorescence | AID 588475 | inhibition, % at 11.8 µM;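 active = inhibition of the ligand-induced calcium signal above about 50% at the single tested concentration, limit read from the data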
Cardio protect – protects H9c2 cardiomyocytes from peroxide injury. H2O2 injury protection, ATPLite, 2 h. protection from H2O2 cell death, % at 20 µM. 0.63% of 360,000 active;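 active = compounds giving at least 50% protection of heart cells from peroxide-induced death in the single-dose screen, raw or plate-pattern-corrected value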
FAS-TE inh – inhibitors of human fatty acid synthase thioesterase domain. recombinant FAS-TE, OMFH fluorogenic substrate, fluorescence endpoint. 0.67% of 360,000 active. P49327. inhibition, % at 15 µM;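 active = compounds whose normalised, plate-corrected inhibition of enzyme fluorescence in the single-dose primary screen is 50% or more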
PfG6PD confirm – PfG6PD inhibition, single-dose confirmed | inhibition, % at 20 µM | shares compounds with PfG6PD inh | recombinant PfGluPho, NADPH-diaphorase-resazurin fluorescence | 34% of 2,400 active;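 active = inhibition of at least 50% at 20 µM in any single replicate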
Diaph ctr 10uM – diaphorase inhibition or oxidation at 10 uM NADPH; shares compounds with PfG6PD inh; diaphorase-coupled resazurin reduction, fluorescence, NADPH 10 uM; inhibition, % at 20 µM; 39% of 820 active; AID 504862;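 active = average inhibition reaching 50% or more with the compound at 20 µM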;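 note: resorufin red fluorescence formed as diaphorase reduces resazurin using NADPH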
Diaph ctr 30uM – counter-screen for P. falciparum G6PD inhibitors: diaphorase inhibitors, oxidizers | inhibition, % at 20 µM | 29% of 820 active | AID 504863 | Diaphorase/resazurin coupled assay, resorufin fluorescence, 30 uM NADPH | shares compounds with PfG6PD inh;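 active = inhibition averaging 50% or more, tested at 20 µM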
A number is an active result; . = inactive; / = no result shown.

SMILES	CRFBP-R2 agonist	aDG glyco up	PfG6PD inh	CRFR2-BP antag	Cardio protect	FAS-TE inh	PfG6PD confirm	others
Cc1ccc(NS(=O)(=O)c2ccc(C)c(NC(=S)NCCN3CCOCC3)c2)c(C)c1	.	.	.	.	.	.	/
CC1=CC(C)(C)N2C(=O)C(=Nc3ccc(O)cc3)c3cccc1c32	.	.	94.0	.	.	.	.
CCc1nnc(NC(=O)c2ccc(Cl)nc2)s1	.	.	77.7	.	.	.	56.9	Diaph ctr 10uM=.;Diaph ctr 30uM=.
COc1ccc(S(=O)(=O)Nc2ccc3c(c2)C(=O)N([C@H](C)CO)C[C@H](C)[C@@H](CN(C)S(=O)(=O)c2cn(C)cn2)OCCCC[C@H](C)O3)cc1	.	.	.	.	.	.	/
CSCCC(NS(=O)(=O)c1ccccc1)C(=O)OCc1cc(=O)oc2cc(O)ccc12 (stereo unspecified)	.	.	.	.	56.3	.	/
Nn1c(SCC(=O)Nc2cccnc2Cl)nnc1-c1ccccc1	.	.	62.2	.	.	.	49.9	Diaph ctr 10uM=.;Diaph ctr 30uM=.
O=C(Nc1ccccc1)c1ccc2nc(-c3ccco3)c(-c3ccco3)nc2c1	.	.	61.2	.	.	.	.
COc1cc2oc(=O)cc(CN3CCN(C(C)=O)CC3)c2cc1Cl	/	.	/	/	.	.	/
CCN(CC)Cc1cc(Nc2c3ccccc3nc3c4ccccc4n(C)c23)cc(CN(CC)CC)c1O	.	.	80.3	.	.	.	.
O=C(Nc1nc2c(s1)CCCC2)c1ccc(Br)s1	.	.	68	.	.	.	.
Cc1ccc(NC(C)C(=O)N/N=C/c2ccc([N+](=O)[O-])s2)cc1 (stereo unspecified)	.	.	.	.	.	.	/
CSc1ccc(C2Nc3cccc4cccc(c34)N2)cc1	.	.	63.6	.	.	.	.
CC(=O)Nc1nc2c(s1)C(=O)NCCC2	.	.	.	.	.	.	/
CC(=O)c1cccc(Nc2nc3ccccc3n3cnnc23)c1	.	.	.	115.7	67.0	.	/
COC(=O)[C@]1(Cc2ccccc2)N[C@H](c2ccc(SC3CCCCC3)c(OC)c2)[C@@H]2C(=O)N(C)C(=O)[C@@H]21	.	.	.	.	.	.	/
CN1CCN(C(=O)C2=C[C@@H](C3CC3)C[C@@H](OCc3ccc(CO)cc3)O2)CC1	.	.	.	.	.	.	/
CCOC(=O)c1c(NC(=O)COC(=O)C2CC2C)sc(C)c1C (stereo unspecified)	.	.	.	.	.	.	/
Nc1ccc(Oc2ncccn2)cc1	.	.	66.3	.	.	.	.
O=C(NCc1ccccc1)c1ccc2nc(-c3ccco3)c(-c3ccco3)nc2c1	.	.	.	.	.	.	/
CC(C(=O)Nc1cccc(S(=O)(=O)N2CCOCC2)c1)N1CCN(c2ccc(F)cc2)CC1 (stereo unspecified)	.	.	.	.	.	.	/
COc1cc(OC)c(OC)cc1/C=C/c1ccnc2ccccc12	.	.	86.5	.	.	.	.
COc1ccc(O)c(C(=O)C2c3ccccc3C(=O)N2c2ccc(C)cc2)c1 (stereo unspecified)	.	.	66	.	.	.	.
O=C(N/N=C/c1ccc(-c2cccc([N+](=O)[O-])c2)o1)c1ccc([N+](=O)[O-])cc1	.	.	.	.	72	.	/
Cc1ccccc1C(=O)/C(C#N)=N/Nc1c(C)n(C)n(-c2ccccc2)c1=O	.	.	.	.	64.3	.	/
O=C(Nc1nc2c(s1)CCCC2)c1ccc2ncsc2c1	.	.	65	.	.	.	.
SMILES	CRFBP-R2 agonist	aDG glyco up	PfG6PD inh	CRFR2-BP antag	Cardio protect	FAS-TE inh	PfG6PD confirm	others
CN(C)c1ccc(NS(=O)(=O)c2cc(Cl)ccc2Cl)cc1	.	.	.	.	.	.	/
Cc1[nH]n(-c2ccccc2)c(=S)c1C=Nc1cccc([N+](=O)[O-])c1	.	.	110	.	.	.	.
CC(C)N1CCC1(C)C(=O)Nc1nc2ccccc2[nH]1 (stereo unspecified)	/	.	/	/	.	.	/
COc1cc(-c2nnc(COC(=O)C3c4ccccc4Oc4ccccc43)o2)cc(OC)c1OC	.	.	.	.	.	.	/
CN(C)c1ccc(C(CC(=O)O)NC(=O)c2ccc(Cl)cc2)cc1 (stereo unspecified)	.	.	.	.	.	.	/
N#Cc1ccc(/C=C/C(=O)c2ccco2)cc1	.	.	.	.	.	.	/
O=S(=O)(NCC(c1ccc2c(c1)OCO2)N1CCOCC1)c1ccccc1 (stereo unspecified)	.	.	.	.	.	.	/
Oc1c(Cl)cc(Cl)c2c1NCCC2	.	.	78	.	.	.	.
Cc1ccc(C)c2c1cc(C)c1nnc(SCC(=O)NCc3ccc4c(c3)OCO4)n12	.	.	93.7	.	.	.	83.9	Diaph ctr 10uM=93.4;Diaph ctr 30uM=70.4
C=CCSc1nnc(NC(=O)c2ccc(Cl)nc2)s1	.	.	82.2	.	.	.	77.9	Diaph ctr 10uM=71.8;Diaph ctr 30uM=.
COc1ccc(/C(O)=C2/C(=O)C(=O)N(CCN(C)C)C2c2cccnc2)cc1OC (stereo unspecified)	.	.	.	.	.	.	/
O=C(Nc1nnc(C2CC2)s1)c1ccc(Cl)nc1	.	.	80.3	.	.	.	57.6	Diaph ctr 10uM=63.6;Diaph ctr 30uM=.
Cc1onc(-c2ccccc2)c1C(=O)N/N=C/c1cc(Br)c(Br)o1	.	.	64	103	.	.	.
CC1C(=O)N(Cc2ccc(F)cc2)c2ccccc2N1C(=O)c1c(F)cccc1F (stereo unspecified)	.	.	.	.	.	.	/
Cc1ccc(/C=C/C(=O)NCc2ccc3c(c2)OCO3)o1	.	.	78.1	.	.	.	.
O=C1OC(c2ccc(O)cc2)(c2ccc(O)cc2)c2ccccc21	.	.	.	.	.	.	/
Nc1nc(CCl)nc(N(c2ccccc2)c2ccccc2)n1	.	.	.	.	.	.	/
Cc1ccc(Cc2c(-c3ccc(F)cc3)nc3ccc(Cl)cn23)cc1	.	.	62.4	.	.	.	.
COC(=O)c1ccc(COC(=O)CNC(=O)CNC(=O)c2ccc(OC)cc2)cc1	.	.	.	.	.	.	/
COc1ccc(C(C)=O)c(OCC(=O)NCCC2=CCCCC2)c1	.	.	65.0	.	.	.	.
COc1ccccc1/C=C/C(=O)NNC(=O)c1cccs1	.	.	.	.	.	.	/
COC(=O)C1=C(NC(=O)c2ccccc2C)CCS1	.	.	.	.	.	.	/
Cc1nc2c(-c3ccccc3)c(C)[nH]n2c(=O)c1Cc1ccccc1	.	.	.	.	.	.	/
Cc1ccc(C2(C(=O)N3CCC(n4nc(-c5ccccc5)oc4=O)CC3)CC2)cc1	.	.	.	.	.	.	/
